phage Ecoli inh: growth loss of phage-infected E. coli, primary screen, RecBCD inhibitor project, absorbance, with phage, HTS; inhibition, % at 11.9 µM; actives 0.26% (n = 360,000); AID 651602, 2012; in the data active = inhibition above about 11%
AddAB inh: growth inhibition of E. coli expressing H. pylori AddAB, primary screen, AddAB inhibitor project, absorbance | inhibition, % at 11.9 µM | actives 0.29% (n = 330,000); in the data active = inhibition above about 12%;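 note: 0% = vehicle wells of infected cells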
E coli growth-1: E. coli growth inhibition, primary screen, OD600. OD600 absorbance (concentration not given with the values). AID 1053175, 2014. Escherichia coli growth, 23 h; hits give low values. actives 0.21% (n = 330,000);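 active = OD600 absorbance below the run mean of sample wells minus 3.6 SD, in any replicate, cut at about 0.56 in these data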
E coli growth-2: E. coli V3065 growth inhibition, primary screen, counter-screen for AddAB inhibitor project, absorbance, OD600; 18 h; inhibition, % at 11.9 µM; actives 0.27% (n = 330,000); AID 449728, 2010;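 active = inhibition above the campaign's mean inhibition across all tested compounds plus 3 SD, cut at about 9.9% in these data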;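 note: uninfected addAB+ strain grown without phage in ampicillin broth; 0% = DMSO wells and 100% = ciprofloxacin 0.95 µg/ml wells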
Tat transport: E. coli Tat export inhibitors, primary screen, MC4100, TorA-mCherry reporter, fluorescence, single point; inhibition, % at 10 µM; actives 0.036% (n = 340,000); AID 488895, 2010;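 active = mean replicate inhibition at least 50% and at least half of replicates individually reaching 50%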;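 note: exported cargo escapes ClpAP degradation while cytoplasmic cargo is degraded and loses fluorescence; 0% = median of neutral control wells and 100% = median of NaSCN control wells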
AddAB confirm: growth loss of phage-infected E. coli expressing H. pylori AddAB, confirmation, AddAB inhibitor project, absorbance, E. coli V3065, T4 phage, triplicate. shares compounds with AddAB inh. OD; T4 phage with gene 2 nonsense mutations. inhibition, % at 11.9 µM. actives 64% (n = 880);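 active = mean inhibition above a set limit taken from the earlier primary screen, cut at about 13% in these data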;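 note: higher means less bacterial growth since AddAB block lets phage replicate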
RecBCD counter: growth loss of RecBCD+ E. coli with mutant T4 phage, counter-screen for AddAB inhibitor project, absorbance, V66 E. coli; shares compounds with AddAB inh; OD growth; inhibition, % at 11.9 µM; actives 73% (n = 880); AID 488955, 2010;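 active = mean inhibition above the mean of solvent-only control wells plus 3 SD, cut at about 4% in these data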;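 note: optical density read after an 18 h incubation at 37 °C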
Bact viability: bacterial viability inhibition counter-screen, confirmation, counter-screen for AddAB inhibitor project, absorbance; shares compounds with AddAB inh; absorbance (AddAB counterscreen); inhibition, % at 11.9 µM; actives 35% (n = 880); AID 488956, 2010; in the data active = inhibition above about 25%
RecBCD conf: growth loss of phage-infected RecBCD+ E. coli, confirmation, RecBCD inhibitor project, absorbance, E. coli V66, T4 gene 2 phage; shares compounds with phage Ecoli inh; E. coli V66 + T4 2- phage, growth OD; inhibition, % at 11.9 µM; actives 45% (n = 890);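 active = mean inhibition over triplicates exceeding the hit threshold derived in the original primary screen, cut at about 11% in these data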
Ecoli viability: E. coli viability inhibition, counter-screen for RecBCD inhibitor project, absorbance, high throughput; shares compounds with phage Ecoli inh; absorbance (OD) growth; inhibition, % at 11.9 µM; actives 29% (n = 890); AID 651983, 2013; in the data active = inhibition above about 20%;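 note: E. coli strain V66 grown with compound alone and no phage infection; 0% = bacteria with DMSO vehicle only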
AddAB counter: growth loss of phage-infected AddAB-carrying E. coli, confirmation, counter-screen for RecBCD inhibitor project, absorbance, E. coli V3065, T4 phage | shares compounds with phage Ecoli inh | actives 45% (n = 890) | inhibition, % at 11.9 µM | E. coli expressing H. pylori AddAB + T4 phage, OD growth; gene 2 mutant T4, recBCD-deleted host | AID 651984, 2013;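 active = mean inhibition above the solvent-only control wells' mean plus 3 SD, cut at about 22% in these data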;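 note: higher means less bacterial growth from phage killing when AddAB is blocked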
Active calls of the source: *; . = no result given. A selection: hits, their analogues and other compounds. The true share with any hit is near 0.5%.

SMILES	phage Ecoli inh	AddAB inh	E coli growth-1	E coli growth-2	Tat transport	AddAB confirm	RecBCD counter	Bact viability	RecBCD conf	Ecoli viability	AddAB counter
Cc1ccc(C(C)C)c(OCc2ccc(C(=O)N/N=C/c3cccc(O)c3O)cc2)c1	22*	16*	.	14*	2	16*	16*	9	9	11	14
COc1ccc(/C=N\NC(=O)c2cc(O)c(O)c(O)c2)cc1COc1ccc(C(=O)OCC(C)C)cc1	12*	15*	.	10*	2	12	8.8*	8	5	9	10
C=CCc1cccc(/C=N/NC(=O)CNc2ccccc2OC)c1O	14*	13*	.	8	2	16*	10*	13	8	9	11
COC(=O)C(Cc1ccccc1)NC(=O)C1CC1C(NC(=O)OCc1ccccc1)c1ccccc1 (configuration not stated)	.	.	0.69	.	.	.	.	.	.	.	.
O=C(NC=NO)C1=NOC(CNc2ncc(C(F)(F)F)cc2Cl)C1 (configuration not stated)	.	.	0.72	.	.	.	.	.	.	.	.
COC(=O)c1ccc(CSc2nnnn2C)o1	1	2	0.73	-3	0	.	.	.	.	.	.
O=C(CCCc1ccccc1)NCc1cn2ccsc2n1	96*	-4	0.73	1	6	.	.	.	-2	-1	4
CC(=O)c1c(C)n([O-])c2cc(F)c(F)cc2[n+]1=O	22*	63*	0.11*	53*	29	98*	26*	88*	23*	31*	91*
COc1cc2c(cc1OC)CN(C(=S)Nc1ccccc1)CC2	-1	0	0.72	2	1	.	.	.	.	.	.
CC(=Cc1ccccc1)C(=O)NCCc1ccccc1	.	.	0.7	.	.	.	.	.	.	.	.
O=C1c2ccccc2NC(c2ccc(-c3ccc(F)cc3)o2)N1O (configuration not stated)	2	7	.	6	-5	.	.	.	.	.	.
O=C1C(F)=CC(COC(c2ccccc2)(c2ccccc2)c2ccccc2)OC1n1cc(F)c(=O)[nH]c1=O (configuration not stated)	12*	.	.	.	-4	.	.	.	9	1	26*
O=C(Nc1ccc(F)cc1)Nc1csc2ccccc12	13*	7	0.58	3	.	.	.	.	3	5	-2
NC(=O)c1oc2ccccc2c1NC(=O)c1ccc([N+](=O)[O-])o1	23*	99*	0.49*	99*	-3	101*	26*	101*	18*	22*	100*
CCC[C@@H](CN1CCC[C@H]1CN1C(N)=NC[C@H]1C(C)C)N1C[C@@H]([C@H](C)CC)N(CCCC2CCCC2)C1=N	1	2	0.65	1	10	.	.	.	.	.	.
